Our source for the inhibition values is PubChem BioAssay AID1209 (Sanford-Burnham Center for Chemical Genomics, 2008).

The whole screen tested about 190,000 compounds, of which about 810 (0.43%) were called active. Only a selection was taken, and actives are over-represented in it overall. Values without a mark were called inactive. Cut-off read from the data, not from the text of the source: active = inhibition above about 50%; inactive = the rest.

For this assay, the target named is Mannose-6-phosphate isomerase (Homo sapiens) (UniProt P34949). Put plainly: MPI enzyme activity inhibition – biochemical, fluorescence intensity, coupled assay, primary screen (AID 1209).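 Note: plate controls were DMSO vehicle for no effect and wells lacking substrate for full effect.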 The conditions noted are these: purified PMI enzyme, at 20 µM, hits give high values.
Mannose-6-phosphate isomerase (Homo sapiens), sequence (P34949 whole entry, looked up): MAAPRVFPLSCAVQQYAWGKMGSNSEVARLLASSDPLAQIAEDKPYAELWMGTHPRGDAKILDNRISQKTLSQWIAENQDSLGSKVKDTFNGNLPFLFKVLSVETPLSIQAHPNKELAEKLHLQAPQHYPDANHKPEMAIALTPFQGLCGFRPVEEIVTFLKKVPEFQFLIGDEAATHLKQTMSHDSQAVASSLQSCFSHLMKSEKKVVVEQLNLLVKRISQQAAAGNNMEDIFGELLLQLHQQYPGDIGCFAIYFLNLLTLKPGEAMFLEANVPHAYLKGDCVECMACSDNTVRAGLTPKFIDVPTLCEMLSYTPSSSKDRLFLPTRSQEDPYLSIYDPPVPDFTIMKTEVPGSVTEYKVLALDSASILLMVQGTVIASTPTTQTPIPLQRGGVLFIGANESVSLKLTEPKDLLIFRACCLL
Usually inhibition stands for the change of the read-out against control, counted positive when it falls. For `CCn1cc([N+](=O)[O-])c(C(=O)Nc2ccn(Cc3ccccc3F)n2)n1`, the inhibition was 8.3%. On to `Cc1ccc(Nc2nnns2)cc1C`, for which the inhibition is 47.5%. As to `CN(C)c1ncccc1-c1nc2ccccc2s1`, the inhibition is -2.6%. As for `O=C(Nc1ccccc1N1CCOCC1)c1cc(-c2ccncc2)nc2ccccc12`, the figure is 4.3%; as for `O=C(NCCN1CCN(C(=O)c2cccs2)CC1)C(=O)Nc1ccc(Br)cc1`, -0.2%. `C[N+]1=C(/C=C/Nc2ccccc2Cl)C(C)(C)c2ccccc21`: the inhibition is 78.4% (active). On to `CCN(CC)S(=O)(=O)N1CCC(C(=O)NCCN2CCOCC2)CC1`, for which the inhibition was -6.8%. As for `Cc1csc(NC(=O)CSc2nc3ccccc3c(=O)[nH]2)n1`, the figure is 0.4%.

On to `O=C(COC(=O)c1cccnc1Cl)NCC1CCCO1` (stereo not drawn), for which the inhibition is -1.2%. `O=C(/N=C1\NC(=O)C(F)(C(F)(F)F)S1)NC1CCCCC1` (stereo not drawn): the inhibition was 74.7% (active).

On to `CC1CCCC(C(=O)O)N1C(=O)CCSSCCC(=O)N1C(C)CCCC1C(=O)O` (stereo not drawn), for which the inhibition was -1.2%.

Regarding `Cc1ccc(S(=O)(=O)N2CCCC2C(=O)Nc2nccs2)cc1` (stereo not drawn), the inhibition is -9.8%. As for `O=c1[nH]cnc2c1sc(=S)n2-c1ccccc1`, the figure is 50.7% (active). As for `COc1ccccc1CNc1ccc(C(=O)O)cc1`, the figure is 1.8%; as for `CCN1CCN(C(c2cccc(OC)c2)c2sc3nc(C)nn3c2O)CC1` (stereo not drawn), 2.4%; as for `COc1cc2c(cc1O)CC[C@@H]1[C@@H]2CC[C@]2(C)[C@@H](O)CC[C@@H]12`, 1.7%. In the case of `COC(=O)c1c(NC(=O)C2CC=CCC2C(=O)O)sc(C(N)=O)c1C` (stereo not drawn), the inhibition was 7.3%. As for `CCOc1ccc(C2=Nn3c(nnc3-c3ccco3)SC2)cc1`, the figure is 8.1%; as for `O=C(Nc1nc(-c2cccs2)cs1)c1cc2ccccc2oc1=O`, -3.3%. As for `O=c1c(C/C=C/c2ccccc2)c(O)ccn1Cc1ccc(Cl)cc1Cl`, the figure is 13.5%; as for `Fc1ccc(N=c2ssnc2Cl)c(F)c1`, 80.9% (active); as for `COc1ccccc1/C=N/NC1=NCCCCC1`, 2.7%. On to `O=C(NC(NC(=O)c1ccccc1)C(=O)c1ccccc1)c1ccccc1`, for which the inhibition was 109% (active). As for `CCN1C(=O)C2(C(C#N)=C(N)Oc3cc(C)oc(=O)c32)c2ccccc21` (stereo not drawn), the figure is 5.6%; as for `CC(=O)Oc1ccc2c(=O)c(N3C(=O)c4ccccc4C3=O)c(C)oc2c1C`, 14.5%. For `CC(=O)NC1C(=O)N=C(SCC(=O)NC2CCCCC2)NC1=O` (stereo not drawn), the inhibition is -8.4%.

On to `Cc1nc(NC(=O)c2ccccc2)sc1-c1csc(Nc2cccc(Cl)c2)n1`, for which the inhibition is 0.6%. Take `O=[N+]([O-])c1ccc(O)c2cccnc12`: the inhibition was -10.1%.
